# Shown are actives, neighbours in structure and some others; about 9.2% of the full set was active somewhere.
# SMN2 splice enh – qHTS Assay for Enhancers of SMN2 Splice Variant Expression. HEK293 SMN2-luciferase splicing reporter, luminescence, 30-36 h. Potency, µM (series often up to 46.1 µM), for inactives: top-dose activity change, positive = activation, actives largely listed as activators. 210,000 compounds, 2.8% hits. AID 1458, 2008; note: % of control where 0% means no effect; nearly all actives have a fitted effect of over 55% in size
#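 qHTS luciferase splicing reporter: luminescence rises when SMN2 exon 7 is included in transfected HEK293 cells. Compound exposure lasted 30-36 h at 37C, with 4.5 mM final sodium butyrate as control, followed by a ONE-Glo read.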
# Rab9 prom act – qHTS Assay for Rab9 Promoter Activators; Huh7 Rab9 promoter-luciferase reporter, luminescence, 24 h; Potency, µM (titrated, usually from 9.22 µM), for inactives: top-dose activation, negative = inhibition, most hits filed as activators; 320,000 compounds, 2.8% hits; AID 485297, 2010; note: % of control where 0% means no effect; nearly all actives have a fitted effect of over 60% in size
#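 Huh7 cells stably carrying a Rab9 promoter-luciferase reporter, 1500 cells per well in OP-MEM I with 10% FBS, treated with compound 24 hours at 37C. Luciferase activity read by luminescence after 10 minutes with Amplite reagent.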
# FLuc modulator – qHTS profiling assay for firefly luciferase inhibitor/activator using purifed enzyme and Km concentrations of substrates (counterscreen for miR-21 project) | Potency, µM (series often up to 57.5 µM), inactives show top-dose activity change, negative = inhibition, usual class: inhibitors | 360,000 compounds, 6.9% hits | AID 588342, 2011 | Luciferin 4-monooxygenase (Photinus pyralis), P08659 | purified FLuc, Km substrates, luminescence inhibition;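 note: plate controls were vehicle for no effect and reference inhibitor for full effect; nearly all actives have a fitted effect of over 55% in size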
# Target sequence (P08659 whole entry, looked up): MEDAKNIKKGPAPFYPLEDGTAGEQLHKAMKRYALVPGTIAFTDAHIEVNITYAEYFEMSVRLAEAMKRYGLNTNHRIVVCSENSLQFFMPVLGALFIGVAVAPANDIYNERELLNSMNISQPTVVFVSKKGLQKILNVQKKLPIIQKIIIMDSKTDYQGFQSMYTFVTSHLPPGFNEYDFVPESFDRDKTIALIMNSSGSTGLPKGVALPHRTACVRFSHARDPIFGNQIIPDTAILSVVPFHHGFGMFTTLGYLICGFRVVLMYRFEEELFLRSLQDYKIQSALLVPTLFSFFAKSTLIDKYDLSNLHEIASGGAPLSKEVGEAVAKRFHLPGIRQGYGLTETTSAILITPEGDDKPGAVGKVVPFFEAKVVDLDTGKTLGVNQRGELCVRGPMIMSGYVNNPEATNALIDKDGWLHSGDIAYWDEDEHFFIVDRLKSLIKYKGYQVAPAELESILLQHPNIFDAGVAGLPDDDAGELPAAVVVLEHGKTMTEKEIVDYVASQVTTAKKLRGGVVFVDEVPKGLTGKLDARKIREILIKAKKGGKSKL
#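 Biochemical qHTS of compounds, final roughly 60 µM downward over six points, against 10 nM purified firefly luciferase using Km concentrations of substrates (10 uM D-luciferin, 10 uM ATP) in Tris acetate pH 7.5 buffer; luminescence output.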
# ELG1 repair inh – qHTS screen for small molecules that inhibit ELG1-dependent DNA repair in human embryonic kidney (HEK293T) cells expressing luciferase-tagged ELG1. HEK293T ELG1-luciferase reporter, luminescence, 16 h; DNA damage induced by 5-fluorouridine. Potency, µM (highest dose often 46.1 µM), without a hit: at the top dose activity change, negative = inhibition, most hits filed as inhibitors. 330,000 compounds, 2.3% hits; note: % is set by controls: 0 for no effect and ±100 for the full control effect; nearly all actives have a fitted effect of over 55% in size
#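 Reporter activity after DNA damage by 5-fluorouridine is monitored. Compound-treated cells incubate 16 hr at 37 °C, then ONE-Glo is added for 30 min before luminescence reading.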
# NPC1 prom act – qHTS Assay for NPC1 Promoter Activators; Huh7 NPC1 promoter luciferase reporter, 24 h; Potency, µM (series often up to 9.22 µM), for inactives: at the top dose activation, actives largely listed as activators; 320,000 compounds, 2.4% hits; note: % of control where 0% means no effect; nearly all actives have a fitted effect of over 60% in size
#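 Compounds in DMSO were transferred onto Huh7 NPC1-luciferase reporter cells pre-incubated 2 h; after 24 h at 37 °C, Amplite reagent was dispensed and luminescence recorded 10 min later.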
# ELG1 genotoxic – qHTS screen for small molecules that induce genotoxicity in human embryonic kidney (HEK293T) cells expressing luciferase-tagged ELG1; HEK293T ELG1-luciferase reporter, luminescence, 16 h; Potency, µM (titrated, usually from 46 µM), for inactives: at the top dose activity change, positive = activation, usual class: activators; 330,000 compounds, 1.3% hits; AID 504466, 2011; note: % of control where 0% means no effect; nearly all actives have a fitted effect of over 60% in size
#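 Reporter readout depends on ELG1 protein level, which increases with genetic stress. After 16 hr compound exposure at 37 °C, luciferase activity was quantified using ONE-Glo.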
# Numbers without * were called inactive; ? = inconclusive; · = no result shown; [ ] = another dose, or the depositor's remark. Calls come from the whole dose curve; as a rule, active = well fitted curve in the direction sought with a large enough effect; inconclusive = small, poorly fitted or top-dose-only effect, or another doubt; inactive = no such curve, though single readings can be large; an effect the other way counts as inactive or inconclusive. Potency is the fitted concentration of half-maximal effect.
SMILES,SMN2 splice enh,Rab9 prom act,FLuc modulator,ELG1 repair inh,NPC1 prom act,ELG1 genotoxic
CCCc1ccc2oc(C(=O)NCc3nnc(C)o3)c(C)c2c1,·,2.82µM*,9.53µM*,?,2µM*,9.2µM*
Cn1c(CCN2CCCCC2)nc2cc(NC(=O)Nc3ccccc3)ccc21,·,-1.2%,-3.4%,17.8%,-1.6%,13.1%
CCN(CC)S(=O)(=O)c1ccc2c(c1)nc(SCC(=O)N1CCCCCC1)n2-c1ccc(OC)cc1,10.3%,-4.0%,5.1%,5.17µM*,-3.9%,-0.9%
Nn1c(SCc2ccccc2F)nnc1-c1ccccn1,·,1.41µM*,15.1µM*,?,3.98µM*,18.3µM*
Cc1ccccc1OCC(=O)Nc1ccccc1C(=O)NC1CC1,·,-2.9%,3.9%,5.17µM*,11.1%,-12.8%
COc1ccc(OC)c(S(=O)(=O)N2CCN(CC(O)COc3ccccc3)CC2)c1 (stereo not drawn),·,1.0%,-2.3%,-21.4%,-0.5%,-9.7%
Cc1ccc(NC(=O)c2cc(-c3ccco3)on2)cc1,-7.3%,-0.9%,2.13µM*,?,-0.8%,?
Cc1cc(C)n(CC(=O)N/N=C/c2cccs2)n1,-7.2%,3.1%,16.9µM*,?,-2.4%,6.7%
O=S(=O)(CCC(F)=C(F)F)c1nnnn1C1CCCCC1,6.8%,·,·,·,·,·
O=C(NCc1ccccn1)Nc1ccccc1,·,1.58µM*,13.5µM*,?,?,?
N#Cc1c(/N=C/c2ccco2)sc2c1CCCCC2,-9.5%,3.55µM*,0.169µM*,?,0.794µM*,?
CCCCN(C(=O)C1CCC(CNS(=O)(=O)c2cccc3nsnc23)CC1)c1ccccc1 (stereo not drawn),-41.2%,·,0.1%,·,·,·
COc1ccc(NS(=O)(=O)c2ccc(-c3coc(C)n3)cc2)cc1OC,·,-45.6%,-5.5%,0.411µM*,-31.1%,11.9%
O=C(OCC(=O)N1CCc2ccccc21)c1c2c(nc3ccccc13)CCCCC2,3.0%,1.5%,4.26µM*,23.1µM*,2.6%,-10.7%
CC(Sc1ccc(S(=O)(=O)N2CCN(C)CC2)cn1)C(=O)NC1CCCCC1 (stereo not drawn),·,1.2%,6.3%,?,0.5%,-0.9%
CCOc1ccc(NC(=O)Cn2cc(C(=O)c3ccc(CC)cc3)c(=O)c3cc4c(cc32)OCO4)cc1,-6.0%,·,4.1%,·,·,·
CC(=O)N(C)c1ccc(OCC(O)Cn2c(C)nc3ccccc32)cc1 (stereo not drawn),-57.1%,-16.3%,2.0%,9.2µM*,-15.0%,-7.3%
CCc1cc2c(=O)oc(-c3ccccc3F)nc2s1,·,-2.0%,3.38µM*,6.6%,-3.2%,-0.3%
COc1ccc(CCN(C)C(=O)c2cc(-c3ccccc3)nc3ccc(C)cc23)cc1OC,·,3.4%,2.39µM*,?,?,?
Cc1cc(NC(=O)CN2C(=O)C(C)(C)c3ccccc32)ccc1Br,·,·,-9.6%,·,·,·
O=C(c1cnn2c(C(F)(F)F)cc(-c3cccs3)nc12)N1CCN(Cc2ccccc2)CC1,-14.8%,-2.4%,3.4%,6.51µM*,-1.9%,-13.6%
O=C1CCCC(O)=C1N=Nc1cccc(C(=O)O)c1,?,2.24µM*,8.49µM*,?,3.55µM*,?
CCCCC(NC(=O)Cc1c(C)c2cc3c4c(oc3cc2oc1=O)CCCC4)C(=O)O (stereo not drawn),·,5.6%,19µM*,20.1%,-1.3%,1.5%
O=C1c2ccccc2-c2n[nH]c3cccc1c23,9.7%,6.1%[46.1 µM],·,·,?,·
CCOc1ccc(CCNC(=O)CCSCc2ccc(Cl)cc2)cc1OCC,·,·,-0.4%,·,·,·
O=C(O)c1ccc2c(c1)C(=O)N([C@H](Cc1ccc(Cl)cc1)C(=O)O)C2=O,·,-5.7%,-2.2%,·,-2.6%,·
Fc1ccccc1/C=N/Nc1ccc(Cl)nn1,·,?,10.7µM*,?,?,?
